Assay [1] deals with Klebsiella pneumoniae. The settings on record: Concentration 32 ug.mL-1;; ASSAY_TEST Inhibition of Bacterial Growth; detection method Absorption (OD600); MEDIA CAMHB; plate type 384well; NBS; CORNING #3640; time 18 hr.
Assay [2] concerns Candida albicans. Conditions: Concentration 32 ug.mL-1; ASSAY_TEST Inhibition of Fungal Growth; detection method Absorption (OD530).
Assay [3] relates to Cryptococcus neoformans. The settings on record: Concentration 32 ug.mL-1; ASSAY_TEST Inhibition of Fungal Growth; detection method Resazurin; Absorption (OD600-OD570); plate type 384well; NBS; CORNING #3640.

Each structure is given as a SMILES string. Measured potencies and affinities stand elsewhere.

For the molecule `CCc1ccccc1Sc1nccn2c(=O)n(CC(=O)Nc3ccc(OC)c(Cl)c3)nc12`, the Inhibition in assay [1] came to 5.33%; in assay [2], 13.19%; in assay [3], 0.67%.

With `COc1cccc(Cn2nc3ccc(-c4ccccc4)nn3c2=O)c1`, the Inhibition is listed as 7.25% in assay [1], 2.39% in assay [2] and -3.25% in assay [3].

For the molecule `Cc1ccc(-c2ccc3nn(Cc4c(F)cccc4Cl)c(=O)n3n2)cc1`, the Inhibition in assay [1] is listed as 17.42%; in assay [2], -0.59%; in assay [3], -15.06%.

In the case of `Cc1cc(C)cc(Nc2nc(C)cc3nn(CC(=O)Nc4ccc(C)c(F)c4)c(=O)n23)c1`, the Inhibition in assay [1] was 19.17%; in assay [2], 3.06%; in assay [3] it was -10.1%.

In the case of `Cc1ccccc1Nc1cc(C)n2c(=O)n(CCOc3ccc(F)cc3)nc2n1`, the Inhibition is 9.7% in assay [1], -1.22% in assay [2] and -5.27% in assay [3].

Take `O=c1c2nnc(SCc3ccccc3Cl)n2ccn1-c1ccc(F)cc1`: the Inhibition in assay [1] is on record as 8%; in assay [2], 2.71%; in assay [3] it was -9%.

Turning to `Cc1nnc2c(S(=O)(=O)N(Cc3ccc(F)cc3)c3ccc(C(C)C)cc3)cccn12`, the Inhibition in assay [1] is 1.5%; in assay [2], 2.93%; in assay [3], -6.86%.

`COc1ccccc1-n1ccn2c(SCC(=O)Nc3ccc4c(c3)OCO4)nnc2c1=O`: the results for the Inhibition in assay [1], in assay [2] and in assay [3] were 8.58%, 4.47% and -4.47%, respectively.

`CCCCc1ccc(NC(=O)CSc2nnc3c4cc(-c5ccc(C)cc5)nn4ccn23)cc1`: the Inhibition in assay [1] is recorded as 4.94%; in assay [2] it was 0.26%; in assay [3], -7.77%.

As for `O=c1n(Cc2ccc3c(c2)OCO3)nc2c(S(=O)(=O)N3CCCC3)cccn12`, the Inhibition in assay [1] is listed as 5.42%; in assay [2] it was 0.37%; in assay [3] it was -5.87%.

With `Cc1cccc(CN(c2cccc(Cl)c2)S(=O)(=O)c2cccn3c(C)nnc23)c1`, the Inhibition in assay [1] is -0.09%; in assay [2], 1.52%; in assay [3], -9.64%.

Turning to `CC(C)Cn1c(=O)c2ccc(C(=O)NC3CCCCC3)cc2n2c(=O)n(CC#N)nc12`, the Inhibition is 10.69% in assay [1], -0.09% in assay [2] and -19.28% in assay [3].

As for `CCCCn1c(=O)c2sccc2n2c(CCC(=O)NCCC34CC5CC(CC(C5)C3)C4)nnc12`, the Inhibition in assay [1] was 8.76%; in assay [2], -0.35%; in assay [3], -18.41%.

Take `CCc1ccccc1Sc1nccn2c(=O)n(CC(=O)Nc3cc(C)ccc3C)nc12`: the Inhibition in assay [1] is on record as 13.72%; in assay [2], 1.62%; in assay [3], -13.69%.

With `Cc1cc2nn(CC(=O)NC(C)C)c(=O)n2c(-c2ccc(C(F)(F)F)cc2)n1`, the Inhibition in assay [1] is recorded as 3.27%; in assay [2], 1.65%; in assay [3], -4.89%.

As for `COc1ccccc1N1CCN(C(=O)Cn2nc3ccc(-c4ccc(C)c(C)c4)nn3c2=O)CC1`, the values for the Inhibition in assay [1], in assay [2] and in assay [3] were 9.25%, -0.19% and -3.44%, respectively.

With `O=C(CSc1nnc2c3cc(-c4ccc(F)cc4)nn3ccn12)Nc1ccccc1C(F)(F)F`, the Inhibition is on record as -6.96% in assay [1], 5.14% in assay [2] and -18.14% in assay [3].

Regarding `CCc1ccc(N(Cc2ccccc2C)S(=O)(=O)c2cccn3c(CC)nnc23)cc1`, the Inhibition in assay [1] is 6.17%; in assay [2] it was 4.38%; in assay [3] it was -7.67%.

As for `CCOC(=O)N1CCN(C(=O)CCc2nnc3c4cc(-c5ccc(F)cc5)nn4ccn23)CC1`, the Inhibition in assay [1] is 12.38%; in assay [2], 2.97%; in assay [3] it was -14.63%.

Regarding `O=C(Cn1nc2c(Oc3ccccc3)nccn2c1=O)Nc1ccccc1C(F)(F)F`, the results for the Inhibition in assay [1], in assay [2] and in assay [3] were 6.19%, 0.13% and -8.9%, respectively.

As to `Cc1ccc(-c2ccc3nn(Cc4nc(-c5ccc(Cl)cc5)no4)c(=O)n3n2)cc1`, the Inhibition is given as 0.33% in assay [1], 7.26% in assay [2] and -7.02% in assay [3].

Take `COc1ccc(C(=O)CSc2nnc3c(=O)n(-c4ccc(F)c(F)c4)ccn23)cc1OC`: the Inhibition in assay [1] is reported as 11.04%; in assay [2], 3.34%; in assay [3], -3.67%.

With `CCOc1ccc(-n2ccn3c(SCC(=O)Nc4cc(F)ccc4F)nnc3c2=O)cc1`, the Inhibition is 6.4% in assay [1], 2.5% in assay [2] and -1.21% in assay [3].

With `COc1cccc(Oc2nccn3c(=O)n(CC(=O)Nc4ccc(Br)cc4F)nc23)c1`, the Inhibition in assay [1] is listed as 17.17%; in assay [2], 0.55%; in assay [3] it was -10.01%.

As to `Cc1ccc(N(CC(=O)OC(C)(C)C)S(=O)(=O)c2cccn3cnnc23)cc1`, the Inhibition is 9.31% in assay [1], 3.93% in assay [2] and -6.45% in assay [3].

`COc1ccc(-c2cc3c4nn(CC(=O)Nc5ccc(C)c(C)c5)c(=O)n4ccn3n2)cc1`: the Inhibition in assay [1] was 5.79%; in assay [2], -0.09%; in assay [3], -15.38%.

For `COc1ccc(NC(=O)Cn2nc3ccc(-c4ccc(Cl)cc4)nn3c2=O)cc1`, the Inhibition in assay [1] is reported as 12.68%; in assay [2], 0.32%; in assay [3], -12.45%.

On to `COc1ccc(C)cc1NC(=O)Cn1nc2c(N3CCSCC3)nc3ccccc3n2c1=O`, for which the results for the Inhibition in assay [1], in assay [2] and in assay [3] were 14.66%, -2.66% and -24.78%, respectively.

Consider `COc1ccccc1CNC(=O)Cn1nc2c(N3CCCCCC3)nccn2c1=O`, for which the Inhibition in assay [1] was 8.05%; in assay [2] it was 3.98%; in assay [3], -7.24%.

With `COC(=O)c1ccc(NC(=O)Cn2nc3c4cc(-c5ccc(OC)cc5)nn4ccn3c2=O)cc1`, the Inhibition in assay [1] is recorded as 9.58%; in assay [2], 0.9%; in assay [3], -33.46%.
